Rows were chosen to be rich in hits. Some 1.6% of all compounds tested hit in one or more screens of this group.
KCNQ2 pot = potentiators of rat KCNQ2 potassium channel; O88943; CHO-K1 KCNQ2, FluxOR thallium flux fluorescence; active compounds read high; B-score at 10 µM; 0.54% of 310,000 active;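 active = fluorescence ratio B-score at least 3 SD of library B-scores, with initial fluorescence B-score within 3 of them, cut at about 5.3 in these data; same plate scores as AID 2156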;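 note: B-score of peak minus minimum over baseline fluorescence ratio after K+ and Tl+ stimulus; positive B-score means potentiation of KCNQ2 with more thallium influx and brighter signal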
Target sequence (O88943 whole entry, looked up): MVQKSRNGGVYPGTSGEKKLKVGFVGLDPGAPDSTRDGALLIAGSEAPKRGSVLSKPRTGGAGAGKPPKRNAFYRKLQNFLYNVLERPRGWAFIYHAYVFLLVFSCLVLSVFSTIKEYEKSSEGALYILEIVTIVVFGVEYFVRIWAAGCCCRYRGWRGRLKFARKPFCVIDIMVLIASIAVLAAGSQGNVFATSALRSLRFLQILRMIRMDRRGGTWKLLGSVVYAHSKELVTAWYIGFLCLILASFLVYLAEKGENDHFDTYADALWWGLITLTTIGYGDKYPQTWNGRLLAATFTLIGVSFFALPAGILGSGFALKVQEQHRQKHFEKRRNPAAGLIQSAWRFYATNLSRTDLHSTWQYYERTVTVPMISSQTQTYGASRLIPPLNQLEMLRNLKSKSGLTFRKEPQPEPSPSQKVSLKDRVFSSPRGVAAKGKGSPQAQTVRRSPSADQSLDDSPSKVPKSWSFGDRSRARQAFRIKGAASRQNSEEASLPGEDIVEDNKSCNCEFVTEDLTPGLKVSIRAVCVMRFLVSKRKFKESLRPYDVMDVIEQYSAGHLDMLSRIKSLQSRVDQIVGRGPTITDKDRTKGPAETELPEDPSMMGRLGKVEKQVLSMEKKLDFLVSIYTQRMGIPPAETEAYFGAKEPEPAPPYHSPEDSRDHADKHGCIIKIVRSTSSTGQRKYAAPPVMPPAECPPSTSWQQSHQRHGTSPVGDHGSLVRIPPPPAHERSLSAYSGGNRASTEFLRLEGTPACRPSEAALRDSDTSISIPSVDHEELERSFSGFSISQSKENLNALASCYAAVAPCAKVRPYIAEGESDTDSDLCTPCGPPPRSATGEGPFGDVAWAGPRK
KCNQ2 block = inhibitors of rat KCNQ2 potassium channel. O88943. CHO-K1 KCNQ2, FluxOR thallium flux, 20 min; active compounds read low. B-score at 10 µM. 1.1% of 310,000 active. AID 2156;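 active = fluorescence ratio B-score at most minus 3 library SDs, with starting brightness B-score within 2 library SDs, cut at about -5.5 in these data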
* = called active by the depositor.

What do the screens show for `C=C(C)C1CC=C(C)/C(=N/NC(=O)COc2cccc(C)c2)C1` (stereo not drawn)?
KCNQ2 pot: 1.4; KCNQ2 block: inactive

Results for O=C(O)c1cc(S(=O)(=O)Nc2ccccc2Cc2ccccc2)ccc1Cl ?
KCNQ2 pot: -8.1; KCNQ2 block: -8.1*

What do the screens show for `C=C[C@]1(C)C=C2CCC3[C@](C)(CCC[C@@]3(C)C(=O)O)C2CC1` (stereo partly drawn)?
KCNQ2 block: inactive

Results for CCn1c(=O)c2cc(C(=O)N(C)c3cc(C)ccc3OC)sc2c2ccccc21 ?
KCNQ2 pot: -6.4; KCNQ2 block: -6.4*

Results for Cc1[nH]c(C)c(S(=O)(=O)N2CCN(c3ccccc3F)CC2)c1C(=O)N1CCCCC1 ?
KCNQ2 block: inactive

Results for N/C(Cc1ccc(Cl)cc1Cl)=N\OC(=O)c1ccccc1 ?
KCNQ2 pot: 4.1; KCNQ2 block: inactive

How did C#CC(C)(CC)NC(=O)c1cc2nc(C3CC3)cc(C(F)(F)F)n2n1 (stereo not drawn) do in these assays?
KCNQ2 pot: 1; KCNQ2 block: inactive

Results for COc1ccccc1NC(=O)CC(=O)c1cccc([N+](=O)[O-])c1 ?
KCNQ2 pot: 0.17; KCNQ2 block: inactive

Results for CC(C)(C)c1csc(N/N=C/c2cccnc2)n1 ?
KCNQ2 pot: 1.5; KCNQ2 block: inactive

Results for CCN1CCN(C(=O)CCn2c(=O)c3cccn3c3cccnc32)CC1 ?
KCNQ2 pot: 0.55; KCNQ2 block: inactive

How did COc1ccc(CNC(=O)C2CCCN(Cc3nc(-c4cccc(C)c4)oc3C)C2)cc1 (stereo not drawn) do in these assays?
KCNQ2 pot: -6.4; KCNQ2 block: -6.4*

What do the screens show for `Cc1onc(-c2ccccc2)c1C(=O)N/N=C/c1cn(C)c2ccccc12`?
KCNQ2 pot: -6.4; KCNQ2 block: -6.4*

Results for O=C(CSc1nc2[nH]ncc2c(=O)[nH]1)Nc1cccc(Cl)c1 ?
KCNQ2 block: inactive

What do the screens show for `Cc1ccc(S(=O)(=O)N2c3cc(C)ccc3OCC2C(C)(C)C)cc1` (stereo not drawn)?
KCNQ2 pot: -6.2; KCNQ2 block: -6.2*

What do the screens show for `O=C(Nc1cccc(C(F)(F)F)c1)Oc1ccc(Cl)c2cccnc12`?
KCNQ2 pot: 5.7*; KCNQ2 block: inactive

Results for COc1ccc2ccccc2c1C1CC(=O)N2CN(C)CSC2=C1C#N (stereo not drawn) ?
KCNQ2 pot: -6.9; KCNQ2 block: -6.9*

How did O=Cc1cccn1Cc1ccccc1[N+](=O)[O-] do in these assays?
KCNQ2 block: inactive

Results for CCN(CC)c1c([N+](=O)[O-])c(=O)n(C)c2ccccc12 ?
KCNQ2 block: inactive

Results for Cc1ccc(S(=O)(=O)CCC(=O)Nc2nnc(-c3cccs3)o2)cc1 ?
KCNQ2 block: inactive

What do the screens show for `O=C(Cn1nnc(-c2cccc(C(F)(F)F)c2)n1)N1CCCCCC1`?
KCNQ2 pot: 12*; KCNQ2 block: inactive

What do the screens show for `COc1ccc(-c2nc(NC(=O)c3[nH]c(C)c(C(C)=O)c3C)sc2C)cc1`?
KCNQ2 pot: -6.5; KCNQ2 block: -6.5*

What do the screens show for `Cc1cc(C)cc(N(C(=O)CNS(=O)(=O)c2ccccc2)C(C(=O)NCc2ccccc2)c2ccc(C)o2)c1` (stereo not drawn)?
KCNQ2 block: inactive

Results for Cc1ccccc1CN1CCSc2sccc2C1=O ?
KCNQ2 block: inactive

What do the screens show for `COc1cc(NC(=O)CCCNC(=O)c2ccc(Cl)cc2)cc(OC)c1OC`?
KCNQ2 block: inactive

Results for COC(=O)c1ccccc1NC(=O)c1ccc(COc2ccc(C)c(C)c2)o1 ?
KCNQ2 pot: -6.6; KCNQ2 block: -6.6*

What do the screens show for `COc1ccc(N2CCN(C(=O)CNC(=O)c3ccco3)CC2)cc1`?
KCNQ2 block: inactive

Results for Cc1ccc(OCCC(=O)N(CC(=O)Nc2ccccc2C(F)(F)F)Cc2ccco2)cc1 ?
KCNQ2 block: inactive

Results for Cc1cccc(Nc2nc(N)nc(CN3CCN(C)CC3)n2)c1 ?
KCNQ2 pot: 0.06; KCNQ2 block: inactive

How did Cc1ccc(C(=O)N/N=C(/CC(=O)c2cccs2)C(F)(F)F)cc1 do in these assays?
KCNQ2 pot: 13*; KCNQ2 block: inactive

How did CCOC(=O)C1(CCc2ccccc2)CCN(Cc2ccc(C(=O)OC)cc2)CC1 do in these assays?
KCNQ2 pot: -5.7; KCNQ2 block: -5.7*

What do the screens show for `O=[N+]([O-])c1cccc(S(=O)(=O)NCc2ccncc2)c1`?
KCNQ2 pot: 2.3; KCNQ2 block: inactive

What do the screens show for `COCC(=O)Nc1ccc(C)c(Cl)c1`?
KCNQ2 pot: 2.1; KCNQ2 block: inactive

Results for CCc1ccc(C2=NN(CCC(=O)NCc3cccs3)C(=O)CC2)cc1 ?
KCNQ2 block: inactive

What do the screens show for `CCN(CC)C(=S)NC(=O)Cc1ccccc1`?
KCNQ2 block: inactive
